Bioassay records as filed in PubChem BioAssay.
Not all results are given here.
aSyn UTR act – Activators via SNCA 5'UTR binding, MLPCN; AID 1814, 2009; alpha-synuclein 5'UTR reporter, activators screen; activity score, % (tested at 7.5 µM), hits read low; hit rate 7.1% among 300,000; in the data active = activity score below about -60%
Starred values were filed as active, the others as inactive.

SMILES	aSyn UTR act
CN1CCN(C(=O)c2ccc(COc3ccc(C(C)(C)C)cc3)o2)CC1	-99*
CC1=CC(=C2C(=O)c3ccccc3C2=O)C=C(C)O1	-129*
COc1cccc(/C(C)=N/NC(=O)c2ccc(N(C)C)cc2)c1	-101*
FC(F)(F)c1cc(Oc2ccccc2Cl)nc(-c2ccccn2)n1	64
COc1ccccc1C(=O)Nc1nc2ccccc2[nH]1	100
CCn1cc(Cl)c(C(=O)Nc2ccccc2C(N)=O)n1	-87*
CCOc1ccc(NCc2nc3ccccc3n2CCOc2ccccc2)cc1	-67*
O=C(NCc1ccco1)c1sc2cc(Cl)ccc2c1Cl	-66*
Cc1cc(C)c(NC(=O)CCN2CCN(Cc3ccccc3)CC2)c(C)c1	98
O=C(Nc1nnc(CC2=CCCCC2)s1)c1cccs1	-93*
c1ccc2[nH]c(-c3ccnc4ccccc34)nc2c1	-96*
COc1ccc(/C=C/C(=O)Nc2ccc(-n3nncc3-c3ccc(OC)c(OC)c3)cc2)cc1OC	59
COc1ccc(C(=O)c2ccsc2N)cc1	-97*
O=C(Oc1ccc(-c2cnc3ccccc3n2)cc1)c1cc([N+](=O)[O-])ccc1Cl	-176*
CCOc1ccc2c(c1)C(C)=CC(C)(C)N2S(=O)(=O)c1ccc(NC(C)=O)cc1	70
O=C(CN1CC(=O)Oc2ccccc21)OCC(=O)c1ccccc1	-100*
COc1ccccc1C(=O)NNC(=S)NC(=O)c1cccs1	73
COc1cccc(/C=N/NC(=O)c2cccc(N3CCCC3=O)c2)c1	-105*
COc1cccc(C(=O)Nc2nc3c(s2)CN(C)CC3)c1	-85*
O=C(NCCc1ccc(Cl)cc1)c1cccs1	-156*
O=C(/C=C/Nc1ccc(Br)cc1F)c1ccco1	57
Cc1ccc(-n2ncc3c(N4CCN(c5ccccc5)CC4)ncnc32)c(C)c1	-62*
Cc1cccnc1NC(=S)Nc1ccc(Br)cc1Cl	-174*
CCCc1cc2c(=O)c(-c3ccc4c(c3)OCCO4)coc2cc1OS(C)(=O)=O	-222*
Cc1ccc(-c2noc(CN3CCOCC3)n2)cc1	-87*
SMILES	aSyn UTR act
N#CCCN1CCCc2cc(N=Nc3ccc(C(F)(F)F)cc3)ccc21	-191*
CC(C)CCSc1nc2ccccc2[nH]1	-107*
Cc1cc(N2CCOCC2)ccc1/C=C1\SC(=O)N(C(C)C)C1=O	-115*
COc1cc(C)ccc1OCc1cc(C(=O)N2CCC(c3ccc(F)cc3)C2)no1 (configuration not stated)	-175*
O=C(CSc1nnc2ccccn12)Nc1cccc(-c2nc3ccccc3s2)c1	-134*
O=C(NCC1CCCCC1)c1ccc(F)cc1Cl	-124*
Cn1nnnc1SCc1nnc(-c2ccc(Cl)cc2)o1	-75*
Cc1cc(OCc2cc(C(=O)N(C)C3CCOCC3)no2)cc(C)c1Cl	-128*
Cc1ccc(CCC(=O)Nc2ccccc2F)s1	-91*
O=C(Nc1ccc(N2CCOCC2)c(Cl)c1)C1CCCCC1	-69*
CCC(=O)Nc1ccc(/C=C(\C(C)=O)C(=O)c2ccccc2)cc1	-77*
CCN(CCn1cccn1)C(=O)CCc1nnc(-c2ccccc2)o1	-73*
C=CCSc1nncn1/N=C/c1ccc(OC)cc1	-99*
CN(C(=O)c1ccncc1)c1nnc(-c2ccccn2)s1	-66*
CC(C)C(=O)NC(c1cccc([N+](=O)[O-])c1)c1ccc2cccnc2c1O (configuration not stated)	91
CCCCN(Cc1ccccc1)c1ncnc2nc[nH]c12	-63*
O=C(CCc1ccccc1)Nc1cccnc1Cl	-64*
CCc1ccc(OCC(=O)Nc2ccc(-c3nc4ccccc4o3)c(O)c2)cc1	-97*
O=C(O)c1ccc(N/N=C/c2ccc(C(F)(F)F)cc2)cc1	61
Cc1ccsc1/C=N/N1CCN(c2ccccc2)CC1	-148*
CCC1=[N+](CC(=O)c2ccc(C)cc2)CCn2c(C)ccc21	-194*
Cc1ccccc1-c1cc(-c2ccccc2O)on1	-216*
COc1ccc(NC(=O)Cn2nnc(-c3ccccc3NC(=O)c3ccco3)n2)cc1	-117*
O=c1cc(-c2ccc(O)cc2)oc2cc(O)cc(O)c12	-269*
Cc1cc(NC(=O)c2ccccc2)ncc1NC(=O)c1cccs1	-103*
SMILES	aSyn UTR act
O=c1cc(-c2ccccc2)oc2cc(O)cc(O)c12	-171*
CC(C)c1nnc(NC(=O)c2cccs2)s1	-102*
COc1cc(-c2cc(=O)c3c(O)cc(O)cc3o2)ccc1O	-79*
Cc1cc(NC(=O)CSc2cn(CCNC(=O)c3ccc(Cl)cc3)c3ccccc23)no1	-90*
Cn1c(C(C#N)C(=O)c2ccco2)nc2ccccc21 (configuration not stated)	-125*
CC(=O)Oc1oc(-c2ccccc2)nc1/C=N/c1ccccn1	-72*
COc1ccc2cc(-c3ccn[nH]3)ccc2c1	-124*
Cc1cc(C)c2sc(N(CCCN(C)C)C(=O)c3ccc(S(=O)(=O)N(C)C4CCCCC4)cc3)nc2c1	53
Oc1ccccc1CNc1ccc(OC(F)(F)F)cc1	-72*
O=c1[nH]c(/C=C/c2ccc(Br)cc2)nc2ccccc12	-169*
Cc1ccccc1-n1c(C)nnc1SCc1nc2ccccc2s1	-250*
Nc1nc(-c2cc(-c3ccccc3)no2)cs1	-174*
Cc1cccc(C(=O)Nc2nnc(SCC(=O)NCc3ccco3)s2)c1	-101*
CCOC(=O)C1CCN(c2nnc(N3CCCC3=O)s2)CC1	-66*
CCCNC(=O)c1noc2c1CCc1cc(OC)ccc1-2	-71*
CC(=O)c1c(C)[nH]c(C(=O)Nc2ccccn2)c1C	-80*
O=C(Nc1ccc2nc(-c3cccs3)[nH]c2c1)c1ccco1	-183*
Cc1cc(OCc2cccc(Cl)c2)c(C)cc1CN1CCOCC1	-65*
S=C(NCCc1ccccc1)NCc1cccs1	-74*
O=c1sc(/C=N/Nc2ccccc2)c(Cl)n1Cc1ccccc1	-84*
C/C(=N\N=C\c1ccc(N(C)C)cc1)c1cccc([N+](=O)[O-])c1	-68*
O=C(Nc1nnc(-c2cccs2)s1)C1CC1	-89*
CCCCOc1ccc(/C(N)=N/O)cc1	-73*
O=C(NCCc1c[nH]c2ccccc12)c1cc(Cl)c2c(c1)OCO2	-110*
CCNC(=O)COC(=O)c1ccc(-c2nc3ccccc3s2)s1	-67*
SMILES	aSyn UTR act
CC(C)c1ccc(CNc2c([N+](=O)[O-])c(=O)oc3ccccc23)cc1	-71*
COc1cc(/C=N/O)ccc1OCc1ccccc1Cl	-113*
COc1ccc(-c2ccc(OC)cc2)cc1	-120*
Cc1cccc(N=C/C(C(=O)C(F)(F)F)=C(\O)c2ccco2)c1	-167*
Cc1ccc(NC(=O)c2ccc(F)cc2)nc1	-107*
CCN(CC)c1ccc(C=Nc2ccc(N(C)C)cc2)c(O)c1	-83*
O=C(Cc1ccccc1[N+](=O)[O-])NCc1ccccc1Cl	-147*
CCc1ccc(-c2cc3c(=O)n(CC(=O)NCc4ccccc4F)ncn3n2)cc1	-70*
Cc1cccc(NC(=O)CN2C(=O)N/C(=C\c3ccc(N4CCOCC4)cc3)C2=O)c1	-100*
COc1cc(O)sc1C=Nc1ccc(Cl)cc1	-92*
